# D2 PAM-1 – positively modulates the human D2 dopamine receptor allosterically | P14416 | HEK293 T-REx D2, calcium flux, EC20 dopamine potentiation | potentiation, % at 10 µM | 340,000 compounds, 0.34% hits | AID 485347;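 active = potentiation over 3 SD above the plate norm, cut at about 30% in these data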; note: 0% is about no effect
# Target sequence (P14416 whole entry, looked up): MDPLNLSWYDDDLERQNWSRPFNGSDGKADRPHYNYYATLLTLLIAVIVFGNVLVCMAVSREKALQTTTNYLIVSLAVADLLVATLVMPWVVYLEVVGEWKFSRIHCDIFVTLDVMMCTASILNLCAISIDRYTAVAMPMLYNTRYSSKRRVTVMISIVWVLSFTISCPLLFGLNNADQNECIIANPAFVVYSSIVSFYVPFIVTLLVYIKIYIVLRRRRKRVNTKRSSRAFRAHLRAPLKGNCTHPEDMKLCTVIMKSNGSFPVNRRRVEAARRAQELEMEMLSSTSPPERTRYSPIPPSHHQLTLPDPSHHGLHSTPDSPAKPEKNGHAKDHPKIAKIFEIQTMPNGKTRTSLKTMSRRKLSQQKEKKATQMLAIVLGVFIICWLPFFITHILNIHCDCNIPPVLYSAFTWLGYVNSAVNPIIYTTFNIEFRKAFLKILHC
#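 Calcium flux readout, no-wash dye, 1 read/s. Inducible HEK293 Trex D2 line, overnight 30 C. Compound alone 180 s (agonist flags), then EC20 dopamine, another 180 s to score potentiation.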
# D2 antag – antagonizes the human D2 dopamine receptor; P14416; HEK293 TREx D2 cells, calcium flux, dopamine EC80; inhibition, % at 10 µM; 340,000 compounds, 2% hits; AID 485344; in the data active = inhibition above about 30%; inactive = below that, where a call was filed; note: 0% is about no effect
#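 Compounds are added to dye-loaded, induced HEK293 T-REx cells coupled to calcium release via D2; after a 3 min kinetic read an EC80 dopamine stimulus is given and fluorescence is recorded for 3 more min.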
# D2 ag-1 – activates the human D2 dopamine receptor. P14416. DiscoveRx PathHunter D2 beta-arrestin, luminescence, 90 min; 100% = 57 uM dopamine signal. activation, % (concentration not given with the values). 360,000 compounds, 0.084% hits. AID 624465; in the data active = activation above about 40%; inconclusive = between about 15% and that limit
#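 DiscoveRx PathHunter D2 beta-arrestin cells (2,100/well) attached overnight, then compound-stimulated 90 min at 37 C in HBSS/10 mM HEPES/0.1% Tween-20 buffer; beta-galactosidase complementation read by luminescence after 1 h at ambient temperature. Dopamine 57 uM final (EC100) as control.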
# D2 PAM-2 – human D2 receptor positive allosteric modulation. DiscoveRx D2 beta-arrestin cells, luminescence, 90 min; 100% = 57 uM dopamine signal. potentiation, % (concentration not given with the values). 360,000 compounds, 0.23% hits. P14416; in the data active = potentiation above about 50%; inconclusive = mostly about 30% to 49%
#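 D2 cells co-treated with compound plus 50 nM dopamine (EC20) for 90 min at 37 deg C to detect potentiation. Beta-arrestin recruitment was read as enzyme-fragment luminescence after 1 h at ambient temperature. Full response was set by 57 uM dopamine.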
# D2 ag-2 – activates the human D2 dopamine receptor; P14416; AID 485358; HEK293 T-REx D2 cells, calcium flux agonist mode; 340,000 compounds, 0.53% hits; activation, % at 2 µM;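 active = activation over 3 SD above normal in the single-dose calcium agonist read, cut at about 30% in these data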; note: 0% is about no effect
#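 Tetracycline-induced HEK293 T-REx cells with force-coupled D2 receptor, plated overnight at 30 C, loaded with no-wash calcium dye. After a 10 s baseline, compound was pin-added and calcium flux read kinetically for 180 s; calcium rises flagged agonists.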
# An asterisk follows results filed as active; ? = inconclusive; / = no result shown. Sampled rows, rich in hits. Any-hit rate of the full collection: about 2.4%.
SMILES,D2 PAM-1,D2 antag,D2 ag-1,D2 PAM-2,D2 ag-2
Cc1ccccc1C(=O)NC1(C(F)(F)F)N=C(c2ccccc2)N(C2CCCCC2)C1=O (centres undefined),-3,/,/,/,0
CCc1cc(=O)oc2cc(OCC(=O)NCCCn3ccnc3)ccc12,3,37*,6,-10,0
CCOC(=O)c1c(C)n(C)c2ccc(OC)c(NC(=O)CCN3CCC(Cc4ccccc4)CC3)c12,-32,91*,-3,-16,0
Cc1ccc(NC(=S)N(CCCN2CCCC(C)C2)Cc2ccco2)cc1C (centres undefined),-24,46*,-5,-35,/
CCc1ccc(CNC(=O)CCc2c(C)nn(-c3ccc(N4CCCCC4)nn3)c2C)cc1,14,/,/,/,2
O=C(CCC1CCCCC1)Nc1ccc(C(=O)c2ccncc2)cc1,-9,48*,0,-23,-1
CC(=O)Nc1ccc(S(=O)(=O)N2CCN(Cc3csc(C)n3)CC2)cc1,9,-7,-5,53*,0
O=[N+]([O-])c1ncccc1OCc1ccccc1Br,-11,34*,-4,-5,-1
CC1CC(OCC(O)CN2CCOCC2)CC(C)(C)C1 (centres undefined),-4,46*,1,1,0
Clc1ccc(Nc2ncnc3ccc(Br)cc23)cc1,-6,34*,1,-18,2
CN(Cc1ccc(F)cc1)C(=O)c1cc(COc2ccc(-n3cncn3)cc2)on1,2,-10,2,67*,0
Cc1ccccc1Cn1nnc2c(=O)[nH]c(C3CCN(C(=O)c4ccccc4)CC3)nc21,1,/,/,/,0
O=C1CC(c2ccccc2)CN1C(=O)c1cccnc1 (centres undefined),4,2,-5,-8,0
Cc1noc(Cn2c(=O)c3ccccc3n(CC(=O)Nc3ccc(C(C)C)cc3)c2=O)n1,1,/,/,/,0
Cc1cc(N2CCOCC2)n2nc(C)c(-c3ccc(Cl)cc3)c2n1,1,33*,-5,-4,1
COc1ccc2c(C)c(CCC(=O)NCc3ccc(C)cc3)c(=O)oc2c1,-8,/,/,/,-1
CC(/C=N/NC(=O)c1ccncc1)=C\c1ccccc1,-17,-5,-1,9,0
Cc1ccc(CNC(=O)CO/N=C/c2ccc(C(C)(C)C)cc2)cc1,-11,38*,-3,-17,1
COc1ccccc1N1CCN(Cc2cc(=O)n3ccsc3n2)CC1,41*,-3,-1,-49,0
CCC(=O)N1c2ccc(S(=O)(=O)CCC(=O)Nc3ccc(Br)c(C)c3)cc2CC1C (centres undefined),0,/,/,/,0
Cc1ccc(NC(=O)C2CCCN(c3ncnc4onc(C)c34)C2)cc1Cl (centres undefined),-5,/,/,/,/
CCc1cnc2c(c1SC(C(C)=O)C(=O)N(C)C)c(=O)n(C)c(=O)n2C (centres undefined),7,/,/,/,1
Cc1cc2cc(CNC(=O)c3cccs3)ccc2n1C,-12,1,-2,-7,52*
Cc1ccc(NC(=O)C2CCCN2S(=O)(=O)c2ccc3nc(-c4ccccc4)[nH]c3c2)cc1F (centres undefined),2,/,/,/,0
COc1ccc(-c2sc(Nc3ccccc3)n[n+]2-c2ccc(F)cc2)cc1Br,-4,-9,-5,-10,2
SMILES,D2 PAM-1,D2 antag,D2 ag-1,D2 PAM-2,D2 ag-2
Cc1ccc(Nc2nc3ccccc3s2)cc1,-1,-17,1,-13,0
O=C1COc2ccc(-c3cc(-c4ccc(F)cc4)c4c(n3)-c3ccccc3OC4)cc2N1,-3,/,/,/,0
COc1ccc(C(O)(CCC(C)C)C(CN2CCOCC2)c2ccc(Cl)cc2)cc1 (centres undefined),41*,0,-1,0,0
CCOc1ccc(S(=O)(=O)NCCC(=O)NCCOc2ccccc2)cc1,-5,-8,-2,?,0
C/C(=N\NC(=O)c1ccc(Br)cc1)C1C(=O)c2ccccc2C1=O,-4,-2,-2,-14,3
COC(=O)CSc1nnc(CNc2ccc(F)cc2)o1,3,11,-2,-5,0
CCNc1ccc2noc3c2c1C(=O)c1ccccc1-3,/,/,11,70*,/
CCCOC(=O)c1ccc(Cn2nnc3sc4c(c3c2=O)CCC(C)C4)cc1 (centres undefined),2,/,/,/,/
COC(=O)CN1C(=O)CSc2ccc(S(=O)(=O)Nc3ccc(F)c(Cl)c3)cc21,3,/,/,/,0
COc1ccccc1/C=C/CN1CCC(Oc2ccc(C(=O)N3CCCC3)cc2)CC1,-20,47*,-1,-33,0

# Compound activity: PubChem BioAssay, National Center for Advancing Translational Sciences (NCATS)
